PfHsp90 yeast 2 – growth inhibition of yeast expressing Plasmodium Hsp90; S. cerevisiae expressing PfHsp90, BacTiter-Glo ATP, 48 h; yeast lacking PDR1 and PDR3 efflux regulators; inhibition, % at 9.4 µM; actives 0.32% (n = 310,000); AID 504621;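 active = every replicate shows inhibition above about 80%, whatever the replicate mean, limit read from the data; inconclusive = mean inhibition reaches the set limit but some replicate falls short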
MITF act – MITF TRPM1 promoter activation in melanoma cells | AID 588334 | SK-MEL-5 TRPM1-promoter luciferase, 24 h; % of positive control, neutral wells = 0 | activation, % at 12.5 µM | actives 0.75% (n = 300,000);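 active = mean activation of at least 80% with every replicate also reaching 80%; inconclusive = mean reaches 80% but some replicate falls short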
N-glyco inh – N-linked glycosylation inhibition. D54 ERlucT glycosylation luciferase reporter, 24 h; percent of 100 nM tunicamycin response. reporter increase, % at 12.5 µM. actives 0.23% (n = 360,000). AID 588692;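 active = mean luciferase reporter signal, scaled so untreated is 0 and the glycosylation-blocking control 100, at or above a set limit in every replicate; inconclusive = mean reaches the limit but not every replicate does; inactive = mean below the limit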;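 note: luciferase carries N-glycosylation sites so blocking glycosylation raises the light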
Wnt act – Wnt/beta-catenin pathway activation | Wnt/beta-catenin reporter cell assay, activator, plate reader | activation, % at 9.35 µM | actives 1.2% (n = 300,000); in the data active = activation above about 30%, passing the limit was not always enough; inconclusive = no clear call, values can overlap the other calls
Vif inh – HIV Vif inhibition; HEK293T cells, Vif self-association by quenched fluorescence, imaging, 24 h; inhibition, % at 7.49 µM; actives 0.35% (n = 340,000); AID 602346; in the data active = inhibition above about 50%, passing the limit was not always enough; inconclusive = no clear call, values can overlap the other calls; inactive = below about 31%
esBAF inh – inhibitors of esBAF chromatin remodeling in mouse ES cells. Bmi1-luciferase knock-in reporter, 24 h; 100% = twice the neutral-well signal. reporter increase, % at 12.5 µM. AID 602393. actives 2% (n = 350,000); in the data active = activation above about 40%; inconclusive = no clear call, values can overlap the other calls;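 note: a rise in the Bmi1 reporter signal indicates esBAF inhibition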
Of the large screens only hits and unclear results are named; the others gave an inactive call. In the library only some 3% were active in any assay of this set; here they are far more common.

CC(CNC(=O)[C@@H](Cc1ccccc1)NC(=O)[C@H]1O[C@@H](n2ccc(=O)[nH]c2=O)[C@H](O)[C@@H]1O)c1ccccc1 (stereo not given in full)	none (no result: PfHsp90 yeast 2, MITF act, N-glyco inh, Vif inh, esBAF inh)
O=c1[nH]c(N/N=C\c2ccc3c(c2)OCO3)nc2ccccc12	none
CC1CCCN(c2ccc(C(=O)NCC3CCCO3)cn2)C1 (stereo not given)	esBAF inh 50.4
C[C@@]12C(=O)Nc3cc(Cl)ccc3C(=O)N1[C@H]1c3ccccc3OC[C@@H]1[C@@H]2c1ccccc1	N-glyco inh 31 (no result: Wnt act)
COc1ccccc1OCc1nc2ccccc2[nH]1	MITF act inconclusive, Wnt act 64
CN1CCC(=O)N(CCSc2ccc(Br)cc2)CC1	none (no result: Vif inh)
CS(=O)(=O)N1CCc2cc(C(=O)Nc3ccc(Br)cc3)ccc21	esBAF inh 48
O=C(COc1ccc2ccccc2c1)N1CCN(c2ccccc2)CC1	none
Cc1ccc(NC2CCCN(C(=O)c3cn4cc(Cl)ccc4n3)C2)cc1C (stereo not given)	none
O=C(Cn1c2ccccc2c(=O)c2ccccc21)N/N=C/c1cc([N+](=O)[O-])ccc1N1CCCCC1	none (no result: esBAF inh)
O=C(Nc1ccc(C(=O)O)cc1)/C(=C/c1cccc(Br)c1)NC(=O)c1ccco1	none
CCN(CC)CCCNc1nc2cc(OC)c(OC)cc2c2nc(-c3ccccc3)nn12	N-glyco inh 41
CCCCCC(=O)Nc1ccc2oc(-c3cncc(Br)c3)nc2c1	none (no result: Wnt act, Vif inh)
COC(=O)C[C@H]1C[C@H]2c3cc(NS(C)(=O)=O)ccc3O[C@H]2[C@@H](CO)O1	none (no result: PfHsp90 yeast 2, MITF act, N-glyco inh, Wnt act, Vif inh)
Cc1oc(-c2ccoc2)nc1CN(CC1CCC(=O)N1)C(C)C (stereo not given)	none
O=C(COC(=O)C1=COCCO1)Nc1cc(Cl)c(Cl)cc1Cl	Wnt act 45
Cc1ccc(O)c(CNc2ccccn2)c1	esBAF inh 64 (no result: MITF act, Wnt act)
COc1ccc(NC(=O)c2ccc3c(c2)N(C)CCS3)cc1	Wnt act 53, esBAF inh 85 (no result: MITF act)
O=C(C=Cc1ccccc1)c1c[nH]c2ccccc2c1=O	esBAF inh inconclusive
Cc1ccccc1NC(=O)c1sc2nc(N3CCOCC3)c3c(c2c1N)CCCC3	esBAF inh 54
COc1ccc(Cn2c(SCC#N)nc3ccc(N4CCOCC4)cc3c2=O)cc1	none (no result: PfHsp90 yeast 2, esBAF inh)
Cc1nnc(NC(=O)c2sc3ccccc3c2Cl)s1	none (no result: esBAF inh)
CC(C)N(Cc1ccccc1)C(=O)COC(=O)c1ccc(S(=O)(=O)N2CCOCC2)cc1	none
CCCn1nnc(NC(=O)c2cccc(OCC)c2)n1	none
Cc1ccc2c(COC(=O)c3n[nH]c4ccccc34)cc(=O)oc2c1	esBAF inh 69 (no result: MITF act, Wnt act)
CNC(=O)COc1ncnc2sccc12	none
N#CCC(=O)Nc1ccc(C(=O)OCC(=O)c2ccc3c(c2)OCCO3)cc1	esBAF inh 67.9
O=C(NCCc1ccc(Cl)cc1)C1CCN(C(=O)N2CCOc3ccccc32)CC1	none (no result: MITF act)
COc1ccc(C(=O)COC(=O)c2ccco2)cc1	esBAF inh 49 (no result: Wnt act)
CCN1/C(=C\c2ccc3cc(C)ccc3[n+]2CC)Sc2cc(C)c(C)cc21	PfHsp90 yeast 2 94.2
COc1cccc(C(=O)Nc2nnc(-c3ccccc3)s2)c1OC	Wnt act 45
Cc1ccc(NC(=O)c2ccoc2C)cc1C	Wnt act 31 (no result: esBAF inh)
Cc1ccc(S(=O)(=O)N(C)c2ccc(OC(=O)c3cc(=O)[nH]c4ccccc34)cc2)cc1	none (no result: PfHsp90 yeast 2)
COCC(=O)Nc1ccc2c(c1)OC[C@@H](C)N(CCC(F)(F)F)C[C@H](C)[C@@H](OC)CN(C)C2=O	none (no result: PfHsp90 yeast 2, MITF act, N-glyco inh, Wnt act, Vif inh)
Cc1[nH]c2ccccc2c1/C=C/c1nc2ccccc2c(=O)[nH]1	MITF act 92.6, esBAF inh 45.8
O=C(COC(=O)COc1ccccc1F)Nc1ccc(Cl)cn1	none
Oc1ccccc1-c1cc(-c2ccccc2)n[nH]1	Wnt act 53.3
O=C1C2C3C=CC(CO)(O3)C2C(=O)N1c1ccccc1-c1ccccc1 (stereo not given)	PfHsp90 yeast 2 142 (no result: Wnt act)
O=c1oc(/C=C/c2ccco2)nc2sc3c(c12)CCC3	MITF act 82 (no result: PfHsp90 yeast 2)
CN(C)c1ccc(C=c2c3ccccc3n3c2cc(-c2ccc(Cl)cc2)[n+]3C)cc1	N-glyco inh inconclusive (no result: esBAF inh)
COc1ccc(N=Cc2cc(Cc3ccccc3Cl)cc([N+](=O)[O-])c2O)cc1OC	PfHsp90 yeast 2 111 (no result: Wnt act, esBAF inh)
Nn1c(SCc2c(F)cccc2F)nnc1-c1ccccn1	Wnt act 43.0, esBAF inh inconclusive (no result: MITF act)
CC1(C)C2CC[C@]3(C)C(CC=C4[C@@H]5C[C@@](C)(CO)[C@@H](O)C[C@]5(C(=O)O)CC[C@]43C)[C@@]2(C)CC[C@@H]1O (stereo not given in full)	Vif inh 67.3 (no result: PfHsp90 yeast 2, MITF act, Wnt act)
O=C(O)c1ccc(C=NN2CCCCCC2)cc1	esBAF inh 47
O=c1c2c3c(sc2nc2n1N=C(c1cccs1)CS2)CCCC3	MITF act 135 (no result: Wnt act, esBAF inh)
O=C(Nc1ccccc1)c1cc2ccccc2o1	Wnt act 35 (no result: Vif inh)
O=C(Nc1ccc(NC(=O)c2ccccc2Cl)nc1)c1ccco1	esBAF inh 54
O=C(Nc1nnc(-c2ccco2)o1)c1ccc(Cl)s1	none
CC(C)=CC(=O)Nc1nnc(-c2ccccc2)s1	none (no result: Vif inh)
COc1ccc(OC)c(C2C(C#N)=C(N)N(N(C)C)C3=C2C(=O)CC(C)(C)C3)c1 (stereo not given)	none (no result: esBAF inh)
Cc1nc(-c2ccc(NC(=O)C3CCCCC3)cc2)cs1	esBAF inh 68 (no result: Wnt act)
O=C(NCc1ccccc1)c1csc(-c2cccnc2)n1	none (no result: esBAF inh)
Cc1ccc(NC(=S)NC(=O)C2CC2)c(C)c1	esBAF inh 50
Cn1ncc2c(O/N=C(\N)c3ccc(C(F)(F)F)cc3)ncnc21	N-glyco inh 41
Cc1ccc(SCc2ccc(C(=O)Nc3cccnc3)cc2)cc1	none (no result: esBAF inh)
Cn1nc(-c2ccccc2)cc1NC(=O)CCCC(=O)O	none (no result: esBAF inh)
CC(=O)N1c2ccc(S(=O)(=O)N3CCC(C(=O)Nc4cccc(F)c4)CC3)cc2CC1C (stereo not given)	none
COc1ccc(C2=NN(S(=O)(=O)c3ccccc3)C(c3ccccc3)C2)cc1 (stereo not given)	none
CCOC(=O)c1ccc(NC(=O)C2CC3CCC2C3)cc1 (stereo not given)	Wnt act 46 (no result: PfHsp90 yeast 2, MITF act, esBAF inh)
CCC(C)Sc1nnc(NC(=O)c2ccco2)s1 (stereo not given)	esBAF inh 50.4 (no result: MITF act)
Cc1ccc2c(c1)c1c(n2CC(O)CNC(C)(C)C)CCCC1 (stereo not given)	none
C[C@H]1CN([C@@H](C)CO)C(=O)c2cc(-c3ccc(C(=O)N(C)C)cc3)cnc2O[C@H]1CN(C)C	none (no result: PfHsp90 yeast 2, MITF act, N-glyco inh, Wnt act, Vif inh)
FC(F)(F)c1ccccc1Cc1c(-c2ccc(Cl)cc2)nc2ccc(Cl)cn12	esBAF inh 64.4 (no result: PfHsp90 yeast 2, MITF act, Vif inh)
Cc1nn2cc(-c3cccc(Cl)c3)cnc2c1Cl	esBAF inh 78.9
C[C@@H]1CN([C@H](C)CO)C(=O)c2cccc(NC(=O)c3ccncc3)c2O[C@@H]1CN(C)C(=O)Nc1ccc2c(c1)OCO2	none (no result: PfHsp90 yeast 2, MITF act, N-glyco inh, Wnt act, Vif inh)
CCN(CC)CCCNc1nc2ccccc2c2nc(-c3ccncc3)nn12	N-glyco inh 119
O=C(CCC(=O)N(Cc1ccco1)C(C(=O)NC1CCCC1)c1ccncc1)Nc1cccnc1 (stereo not given)	none
COc1cc(C(=O)N2CCC(N3CCN(C)CC3)CC2)ccc1Nc1ncc2c(n1)N(C)c1ccccc1C(=O)N2C	none (no result: PfHsp90 yeast 2, MITF act, N-glyco inh, Vif inh, esBAF inh)
Cc1ccc(NCc2ccccc2F)cc1	none (no result: Wnt act, esBAF inh)
C(/CCc1ccccc1)=N\Nc1nc2ccccc2[nH]1	Wnt act 40 (no result: Vif inh, esBAF inh)

Source: PubChem BioAssay (Broad Institute)
